tim23-1 inh: growth inhibitors of tim23-1 mutant yeast; S. cerevisiae tim23-1 growth, BacTiter-Glo luminescence, 24 h; inhibition, % at 20 µM; hit rate 1.3% among 330,000;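 active = growth inhibition of the mutant yeast at or above 50%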;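 note: temperature-sensitive mutant grown at 25 °C; plate controls were DMSO-treated mutant yeast for no effect and medium wells lacking yeast for full effect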
V-ATPase pH: regulators of yeast V-ATPase proton transport; response, % at 10 µM; AID 504577; hit rate 0.37% among 350,000; S. cerevisiae, pHLuorin cytosolic pH fluorescence; in the data active = response mostly above about 7.3%, no sharp cut-off; inactive = mostly below about 5.4%; note: actives read high
PfHsp90 set2: inhibits growth of yeast expressing Plasmodium falciparum Hsp90; S. cerevisiae expressing PfHsp90, BacTiter-Glo ATP, 48 h; yeast lacking PDR1 and PDR3 efflux regulators; inhibition, % at 9.4 µM; hit rate 0.32% among 310,000;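 active = every replicate shows inhibition above about 80%, whatever the replicate mean, limit read from the data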;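 note: 0% = DMSO neutral controls and 100% = 20 µM radicicol positive controls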
tim10-1 inh: inhibits growth of tim10-1 mutant yeast. inhibition, % at 20 µM. hit rate 2.2% among 330,000. S. cerevisiae tim10-1 ts strain growth, BacTiter-Glo, 24 h;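 active = inhibition of at least 40%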;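 note: mutant grown at 25 °C; 0% = DMSO wells with yeast and 100% = wells holding no yeast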
TIM10 inh: inhibits growth of TIM10 yeast strain | S. cerevisiae TIM10 strain growth, BacTiter-Glo luminescence, 24 h | inhibition, % at 10 µM | hit rate 1.4% among 330,000 | AID 463195;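 active = inhibition of 40% or more at the single tested concentration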;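 note: wild-type TIM10 isogenic control strain grown at permissive 25 °C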
tim10-1 confirm: tim10-1 yeast growth inhibition, confirmed; shares compounds with tim10-1 inh; S. cerevisiae tim10-1 ts strain growth, BacTiter-Glo, 24 h; inhibition, % at 20 µM; hit rate 56% among 7,400;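 active = inhibition of yeast growth at or above a set limit in either of two repeat tests at 20 µM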;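 note: tim10-1 mutant grown at permissive 25 °C to find synthetic lethal compounds; 0% = DMSO yeast wells and 100% = medium wells without yeast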
The depositor's hits bear a star. In the library only some 3.7% were active in any assay of this set; here they are far more common.

For O=C(COc1ccccc1)NC1=NCCS1 the results were tim23-1 inh -9, V-ATPase pH 1, PfHsp90 set2 -13, tim10-1 inh 10 and TIM10 inh 13.
C=CCOC(=O)C(C#N)c1nc2ccccc2nc1N1CCN(Cc2ccc3c(c2)OCO3)CC1 (stereo unspecified) was read as tim23-1 inh 42, V-ATPase pH 4, PfHsp90 set2 -35, tim10-1 inh 41*, TIM10 inh 23 and tim10-1 confirm 26.
CN(C)S(=O)(=O)c1cccc(C(=O)Nc2n[nH]c(C(F)(F)F)n2)c1 was read as tim23-1 inh 2, V-ATPase pH 0, PfHsp90 set2 -16, tim10-1 inh -23 and TIM10 inh 11.
S=C(NCCc1ccccc1)Nc1ccc(N2CCCCC2)cc1 was read as tim23-1 inh 41, V-ATPase pH -4, PfHsp90 set2 -1, tim10-1 inh 5 and TIM10 inh 12.
O=C1C(=NO)CCc2ccccc21 was read as V-ATPase pH 5 and PfHsp90 set2 -11.
Screening Cc1cccn2c(=O)c(C(=O)NC3CCCCC3C)c(O)nc12 (stereo unspecified) returned tim23-1 inh 34, V-ATPase pH -5, PfHsp90 set2 2, tim10-1 inh -23 and TIM10 inh -36.
`COc1cccc(-c2cc(C(=O)NCC3CCCO3)c3cc(C)cc(C)c3n2)c1` (stereo unspecified) gave tim23-1 inh 23, V-ATPase pH 7, PfHsp90 set2 -25, tim10-1 inh 9 and TIM10 inh -9.
`COc1ccccc1NC(=S)NC(=O)C(C)(C)C` gave tim23-1 inh 23, V-ATPase pH 2, PfHsp90 set2 -30, tim10-1 inh 50*, TIM10 inh 18 and tim10-1 confirm 17.
`C[C@@H]1CN([C@@H](C)CO)S(=O)(=O)c2ccc(Br)cc2O[C@@H]1CN(C)S(=O)(=O)c1cn(C)cn1` gave V-ATPase pH 0.
`CCCC(=O)Nc1ccc(C(=O)/C=C/c2ccc(SC)cc2)cc1` gave tim23-1 inh 42, V-ATPase pH 3, PfHsp90 set2 -8, tim10-1 inh 45*, TIM10 inh 29 and tim10-1 confirm 34*.
Screening Cc1ccc(CSC2=Nc3ccccc3C3=NC(=O)CN23)cc1 returned tim23-1 inh 36, V-ATPase pH 0, PfHsp90 set2 19, tim10-1 inh -35 and TIM10 inh 14.
`C/C(=N\OCC(=O)OCC(=O)N(Cc1ccccc1)C(C)(C)C)c1ccc2c(c1)OCO2` gave tim23-1 inh 12, V-ATPase pH 1, PfHsp90 set2 -14, tim10-1 inh 22 and TIM10 inh 15.
`COCCNC(=S)NCCc1ccc(Cl)cc1Cl` gave tim23-1 inh -9, V-ATPase pH 0, PfHsp90 set2 -22, tim10-1 inh 13 and TIM10 inh 4.
Screening CC(C)c1ccc2oc(-c3cc(N)ccc3O)nc2c1 returned tim23-1 inh 49, V-ATPase pH 1, PfHsp90 set2 -107, tim10-1 inh 52*, TIM10 inh 4 and tim10-1 confirm 33*.
CCN1CCCC1CNC(=O)c1cc2c(C)nc3ccccc3c2o1 (stereo unspecified) was read as tim23-1 inh 24, V-ATPase pH 3, PfHsp90 set2 12, tim10-1 inh 6 and TIM10 inh 3.
Oc1ccccc1-c1nc(NCc2cccnc2)c2ccccc2n1 was read as tim23-1 inh 46, V-ATPase pH 2, PfHsp90 set2 -10, tim10-1 inh 49*, TIM10 inh 27 and tim10-1 confirm 57*.
Screening COc1ccc2c(COC(=O)c3ccc(C)c(S(=O)(=O)N4CCOCC4)c3)cc(=O)oc2c1 returned V-ATPase pH 3.
Screening CNC(=S)N1CCC(C(=O)c2ccc(Cl)cc2)CC1 returned V-ATPase pH 1.
Screening COc1ccc(CNC(=O)c2cc(C)nn2-c2ccccc2)cc1 returned tim23-1 inh 9, V-ATPase pH -4, PfHsp90 set2 -11, tim10-1 inh -3 and TIM10 inh -11.
For COC(=O)c1cn(-c2ccccc2)nc1-c1ccccc1 the results were tim23-1 inh 21, V-ATPase pH 2, PfHsp90 set2 7, tim10-1 inh 11 and TIM10 inh 11.
Screening CCOc1ccccc1N1CCN(C(=S)NCc2ccccc2)CC1 returned tim23-1 inh 36, V-ATPase pH 2, PfHsp90 set2 3, tim10-1 inh 44*, TIM10 inh 13 and tim10-1 confirm 19.
Screening COc1ccc(C(=O)NNC(=O)c2ccccc2[N+](=O)[O-])cc1Br returned tim23-1 inh 8, V-ATPase pH 4, PfHsp90 set2 -8, tim10-1 inh 5 and TIM10 inh 0.
For CSc1cccc(NC(=S)N2CCC(c3ccccc3)C2)c1 (stereo unspecified) the results were tim23-1 inh 34, V-ATPase pH -2, PfHsp90 set2 12, tim10-1 inh 48*, TIM10 inh 31 and tim10-1 confirm 28.
For Cc1ccccc1C(N)=O the results were V-ATPase pH -1.
`Cc1nc2ccccc2c2oc(C(=O)NCC3COc4ccccc4O3)cc12` (stereo unspecified) gave tim23-1 inh 30, V-ATPase pH 1, tim10-1 inh 41*, TIM10 inh 5 and tim10-1 confirm 10.
Screening CC1=CN(S(=O)(=O)c2ccc(C)cc2)C[C@@H]2[C@H]3CC[C@H](C3)[C@H]12 returned tim23-1 inh 50, V-ATPase pH 1, PfHsp90 set2 -15, tim10-1 inh 28 and TIM10 inh 8.
For CC(C)CC(=O)N1CCN(Cc2ccc(C(F)(F)F)cc2)CC1 the results were tim23-1 inh -3, V-ATPase pH -3, PfHsp90 set2 -13, tim10-1 inh 5 and TIM10 inh 6.
Screening CC(C)C(=O)N1CCC2(CC1)Oc1ccc(Cl)cc1C(=O)C21CC(c2ccccc2)=NO1 (stereo unspecified) returned tim23-1 inh 3, V-ATPase pH -8, tim10-1 inh 53*, TIM10 inh -9 and tim10-1 confirm 30.
For Cc1ccc2nc(C)c(C(=O)N/N=C/c3cccc([N+](=O)[O-])c3)cc2c1 the results were tim23-1 inh 30, V-ATPase pH 1, PfHsp90 set2 0, tim10-1 inh 47*, TIM10 inh 40 and tim10-1 confirm 45*.
Cc1onc(-c2ccc3c(c2)OCO3)c1-c1ccc2[nH]ccc2c1 was read as tim23-1 inh -6, V-ATPase pH 1, PfHsp90 set2 -19, tim10-1 inh 54*, TIM10 inh -13 and tim10-1 confirm 40*.
For CC12C(=O)N(c3cccc(OC(=O)c4ccco4)c3)C(=O)C1C1c3ccccc3C2c2ccccc21 (stereo unspecified) the results were tim23-1 inh 39, V-ATPase pH -1, tim10-1 inh 42*, TIM10 inh 20 and tim10-1 confirm 25.
